# Results filed as inconclusive are left out. A call without a number means that no potency is given here. Unmarked numbers belong to inactive results. Activity calls are given as the source filed them. Calls come from the whole dose curve; as a rule, active = well fitted cell-killing curve with a large enough effect; inconclusive = small, poorly fitted or top-dose-only effect; inactive = no such curve, though single readings can be large or run the other way.
# Experiment: qHTS of pediatric cancer cell lines to identify multiple opportunities for drug repurposing: Primary screen for Saos-2 cells (AID 1347097); note: nearly all actives have a fitted effect of over 40% in size
# Settings: Saos-2 viability, CellTiter-Glo ATP luminescence, 48 h; series mostly up to 46 µM
# From the text: Drug repurposing or repositioning has been offered as a strategy for drug development in oncology programs. This approach has special potential for childhood cancers and other rare or orphan diseases, where the expected return on new drug development has been a disincentive to pharmaceuticals. […] In this project we exploit the poly-pharmacology of drugs to discover new indications via phenotypic screening of a panel of 19 well-characterized cell lines derived from solid tumors seen in children and adolescents. The goal is to identify approved drugs with previously unrecognized anticancer properties that has the potential to reveal new mechanisms and biological processes involved in carcinogenesis or drug resistance. We employed a titration-based paradigm (quantitative high-throughput screening or qHTS), where all compounds were tested at multiple concentrations for their effect on cell viability. Concentration-response curves (CRCs) were derived directly from the primary screen, and both potency and efficacy values were used to identify compounds with robust bioactivity profiles. We screened the NIH Chemical Genomics Center (NCGC) Pharmaceutical Collection (NPC) and Mechanism Interrogation Plate (MIPE) small molecule collections of approved and investigational compounds against these cell lines; and measured metabolically active cells after 48 hours of compound treatment as a proxy for cell viability. […] Assay Submitter: Nathalia J. Martinez, National Center for Advancing Translational Sciences, National Institutes of Health, Rockville, MD, USA; email: natalia.martinez@nih.gov Shen, M et al. Quantitative high-throughput phenotypic screening of pediatric cancer cell lines identifies multiple opportunities for drug repurposing. Oncotarget 2017 Dec 19;9(4):4758-4772. PMID 29435139.
# The cells were obtained from University of North Carolina (UNC), Pediatric Preclinical Testing Program (PPT), and Coriell Institute (CI). qHTS cell viability assay: Cells were assayed in growth media at a density of 500-1,000 cells/well. Five microliters of cells were dispensed into 1,536-well, white, solid-bottom, TC-treated plates (Greiner Bio One) using a multidrop dispenser and incubated at 37 degrees C, 5% CO2, under a humidified atmosphere for 5 hours. Twenty-three nanoliters of compounds and controls (neutral control DMSO or positive control bortezomib at final concentration of 2.3 µM) were subsequently transferred by Kalypsys pintool. For primary screens, the MIPE collection was tested at 11-point dilutions (final concentrations range from 0.78 nM to 46 µM) and the NPC collection at 8-point dilutions (final concentrations range from 0.59 nM to 46 µM). Compounds tested in follow-up screens were assayed at 11-point dilutions. Cells were incubated for 48 hours, followed by addition of 3 µL of CellTiter-Glo (Promega). After a 15 min incubation at room temperature, samples were analyzed for luminescence intensity using a ViewLux High-throughput CCD imager equipped with clear filters.
# Potency is the fitted concentration of half-maximal effect.
Structure (SMILES),Potency,"activity change, negative = cytotoxic"
NC(=O)NNc1ccccc1,inactive,–
COC(=O)[C@H]1[C@H]2C[C@@H]3c4[nH]c5cc(OC)ccc5c4CCN3C[C@H]2C[C@@H](OC(=O)COc2ccc(OC)cc2)[C@@H]1OC,inactive,–
NCCNCCNCCNCCN,–,-19.8% [at 9.22 µM]
CCN(CC)CCNC(C(=O)OCCC(C)C)c1ccccc1 (stereo not given),inactive,–
CC(=O)c1ccc2c(c1)N(CCCN(C)C)c1ccccc1S2,inactive,–
NS(=O)(=O)c1cc2c(cc1C(F)(F)F)NC(Cc1ccccc1)NS2(=O)=O (stereo not given),inactive,–
Nc1ccc(S(=O)(=O)Nc2ccccc2)cc1,inactive,–
CN(C)CC[C@@H](c1ccc(Cl)cc1)c1ccccn1,inactive,–
CC1=C(/C=C/C(C)=C/C=C/C(C)=C/C(=O)O)C(C)(C)CCC1,inactive,–
CCCCc1ncc(/C=C(\Cc2cccs2)C(=O)O)n1Cc1ccc(C(=O)O)cc1,inactive,–
CC1(C)OC(=O)NC1=O,inactive,–
CCOC(=O)[C@H](CCc1ccccc1)N[C@@H](C)C(=O)N1C(=O)N(C)C[C@H]1C(=O)O,inactive,–
Nc1nc2c(ncn2CCC(CO)CO)c(=O)[nH]1,inactive,–
Nc1ccc(S(=O)(=O)Nc2ccc(Cl)nn2)cc1,inactive,–
CC/C=C(\C(=O)N[C@@H]1C(=O)N2C(C(=O)OCOC(=O)C(C)(C)C)=C(COC(N)=O)CS[C@H]12)c1csc(N)n1,inactive,–
OCCN1CCN(CCCN2c3ccccc3Sc3ccc(Cl)cc32)CC1,11.9 µM (active),–
COc1ccccc1O,inactive,–
O=c1[nH]cnc2c1ncn2[C@@H]1O[C@H](CO)[C@@H](O)[C@H]1O,inactive,–
CCCCOc1cc(C(=O)OCCN(CC)CC)ccc1N,inactive,–
CCN(CC)C(=O)Nc1ccc(OCC(O)CNC(C)(C)C)c(C(C)=O)c1 (stereo not given),inactive,–

Structure (SMILES),Potency,"activity change, negative = cytotoxic"
Cc1cc2nc3c(=O)[nH]c(=O)nc-3n(C[C@H](O)[C@H](O)[C@H](O)CO)c2cc1C,inactive,–
CCCCN1CCCC[C@H]1C(=O)Nc1c(C)cccc1C,inactive,–
O=c1cc[nH]c(=S)[nH]1,inactive,–
C[C@](N)(Cc1ccc(O)cc1)C(=O)O,–,-22.2% [at 4.84 µM]
CC1=C(CC(=O)O)c2cc(F)ccc2/C1=C\c1ccc(S(C)=O)cc1 (stereo not given),inactive,–
COc1ccc2[nH]c(S(=O)Cc3ncc(C)c(OC)c3C)nc2n1 (stereo not given),inactive,–
COc1ccc(S(=O)(=O)Nc2nnc(CC(C)C)s2)cc1,inactive,–
CN(N=O)C(=O)N[C@@H]1[C@@H](O)[C@H](O)[C@@H](CO)O[C@@H]1O,inactive,–
C[C@@H]1CCN(C(=O)[C@H](CCCN=C(N)N)NS(=O)(=O)c2cccc3c2NC[C@H](C)C3)[C@@H](C(=O)O)C1,inactive,–
CCN(CC)C(C)CN1c2ccccc2Sc2ccccc21 (stereo not given),inactive,–
Oc1ccc(C(O)CNCCCCCCNCC(O)c2ccc(O)c(O)c2)cc1O (stereo not given),inactive,–
CNC(=O)Oc1ccc2c(c1)[C@]1(C)CCN(C)[C@@H]1N2C,inactive,–
CCCCC/C(C=O)=C\c1ccccc1,53.1 µM (active),–
CC(C)c1c(C(=O)Nc2ccccc2)c(-c2ccccc2)c(-c2ccc(F)cc2)n1CC[C@@H](O)C[C@@H](O)CC(=O)O,0.841 µM (active),–
O=C(O)COc1nn(Cc2ccccc2)c2ccccc12,inactive,–
Cn1c(=O)c2c(ncn2CC2OCCO2)n(C)c1=O,inactive,–
CCOC(=O)c1ccc(O)cc1,inactive,–
CCC(=O)c1ccc(O)cc1,inactive,–
N[C@H](C(=O)O)c1ccc(O)cc1,inactive,–
O=C(O)Cc1sc(-c2ccccc2)nc1-c1ccc(Cl)cc1,inactive,–

# Source: PubChem BioAssay (NCATS)
